In paper PMC10726135, “HNF4α isoforms regulate the circadian balance between carbohydrate and lipid metabolism in the liver” one finds binding signal data, which are given here for 43 sequences.

Whole data set: some 18,000 sequences, median “log2 normalized intensity” near 0.36, cut for the highest 2% near 7.3. The full list was thinned out, with the highest values kept by preference.

This assay has as its target T1, HNF4alpha8 (COS-7 nuclear extract) (Homo sapiens, UniProt P41235-5 1-452).
T1 sequence: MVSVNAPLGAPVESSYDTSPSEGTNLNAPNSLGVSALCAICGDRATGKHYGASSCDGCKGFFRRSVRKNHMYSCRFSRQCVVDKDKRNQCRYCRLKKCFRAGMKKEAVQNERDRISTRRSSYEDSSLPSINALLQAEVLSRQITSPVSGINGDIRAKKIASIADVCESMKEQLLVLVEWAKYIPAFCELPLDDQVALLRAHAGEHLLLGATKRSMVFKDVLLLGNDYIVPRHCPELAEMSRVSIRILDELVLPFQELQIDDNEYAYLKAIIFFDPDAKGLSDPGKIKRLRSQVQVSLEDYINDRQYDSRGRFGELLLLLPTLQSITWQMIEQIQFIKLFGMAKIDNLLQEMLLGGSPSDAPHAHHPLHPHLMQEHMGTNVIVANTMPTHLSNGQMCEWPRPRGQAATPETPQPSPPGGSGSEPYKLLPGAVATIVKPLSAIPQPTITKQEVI
Description: protein-binding microarray; COS-7 nuclear extract on double-stranded Agilent 4x180k PBM; binding buffer, salt, pH and temperature not given in the material; high values mean tight binding. The settings on record: chain copies: 2; label: 3' end of strand 1 on the slide; dsDNA, one strand shown. Put shortly:
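Nuclear extracts of COS-7 cells transiently transfected with a human HNF4α isoform were applied to a custom Agilent SurePrint G3 4x180k array bearing ~44,000 double-stranded ~60-nt test sequences, each in quadruplicate. The bound protein was imaged on an Agilent G2565CA scanner at 2-µm resolution. Binding signal is the normalized, background-corrected gProcessedSignal from Agilent software.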
For the sequence “TGCAGCAAAACTTTAGGACTTTGAACCTTGGCCTAGGGAGATTAGAGTATCGGTCGA”, the binding signal came to 9.2 log2 normalized intensity. The value for “CCTGAGGTGTGAGAGGGCAAAGGTCACAGCGCCTAGGGAGATTAGAGTATCGGTCGA” was 8.73 log2 normalized intensity. Under “GGGGCGATGCTTCCAAAGTCCACAGTCCCCGCCTAGGGAGATTAGAGTATCGGTCGA” stands 3.92 log2 normalized intensity. Under “AACACAGGTGACCTTTGCTCCGGTTCCCAAGCCTAGGGAGATTAGAGTATCGGTCGA” stands 7.12 log2 normalized intensity; under “TGACCTGGTACTATGACCTTTCACCTTTTAGCCTAGGGAGATTAGAGTATCGGTCGA”, 7.78 log2 normalized intensity; under “TGTGTCAAAGGTCACTTAGTCCCTAAGTCTGCCTAGGGAGATTAGAGTATCGGTCGA”, 5.26 log2 normalized intensity. As to “CAGAAGTCATGTCTCATTGCCCCTTGAGCTGCCTAGGGAGATTAGAGTATCGGTCGA”, the binding signal came out at 3.87 log2 normalized intensity. The value for “TCCGCTTGCCTGAGGGTCATGACTAAAGCAGCCTAGGGAGATTAGAGTATCGGTCGA” was 1.13 log2 normalized intensity; that for “AGTATATTGGCTTGGCTGTGTCCCTTGACCGCCTAGGGAGATTAGAGTATCGGTCGA” was 3.67 log2 normalized intensity; that for “TGGCACTGAAGAATGTCTAAATCTGAAGGAGCCTAGGGAGATTAGAGTATCGGTCGA” was -0.983 log2 normalized intensity.

On to “TCACACAAATGGATCTTTCTTCAAAAAGAGGCCTAGGGAGATTAGAGTATCGGTCGA”, for which the binding signal was determined as -0.0678 log2 normalized intensity. Under “GTGACCTTTGCTCCAGTTCCCAATAAGTTGGCCTAGGGAGATTAGAGTATCGGTCGA” stands 5.13 log2 normalized intensity; under “GACCTCTGGACCTCATCTTCCTCCCCAATAGCCTAGGGAGATTAGAGTATCGGTCGA”, 4.6 log2 normalized intensity; under “CCATGACCTTTGTACTAATGATTTGTAAATGCCTAGGGAGATTAGAGTATCGGTCGA”, 6.03 log2 normalized intensity.

Take “TTGATTTAACATTTGTGATCTGGCACAAATGCCTAGGGAGATTAGAGTATCGGTCGA”: the binding signal turned out to be 0.366 log2 normalized intensity.

“TTCGGGGCACTGCTCCCTGCCCCTACCCCCGCCTAGGGAGATTAGAGTATCGGTCGA”: the binding signal amounted to 5.02 log2 normalized intensity. The value for “CTGGTTGGAATTCCAGTGTTCACATCTGATGCCTAGGGAGATTAGAGTATCGGTCGA” was 1.09 log2 normalized intensity; that for “CTGCCTTTCCCAGATGGATTGATAGACTTAGCCTAGGGAGATTAGAGTATCGGTCGA” was 0.78 log2 normalized intensity. Under “TATGTGCTGACTGACTCCTGTTACTTCCACGCCTAGGGAGATTAGAGTATCGGTCGA” stands 0.0957 log2 normalized intensity; under “GATTGGACTTTGGCCTGTGAATCCACATTCGCCTAGGGAGATTAGAGTATCGGTCGA”, 6.47 log2 normalized intensity; under “TCTTGACCAGGCAAGCTTGACCTTTGATCCGCCTAGGGAGATTAGAGTATCGGTCGA”, 10 log2 normalized intensity. Under “ATGCAAAGCCCTGGCTGACCTTTAGCCTGGGCCTAGGGAGATTAGAGTATCGGTCGA” stands 7.69 log2 normalized intensity; under “CTTCAAGTCAGTCAAAATGAATAGTCCTTTGCCTAGGGAGATTAGAGTATCGGTCGA”, 0.855 log2 normalized intensity.

As for “GTCTGTTGACCTTTGGCCAAGGGCAGTGTTGCCTAGGGAGATTAGAGTATCGGTCGA”, the binding signal stood at 7.73 log2 normalized intensity. Under “TGCCAAGGAGCCTCTGCAACCTTTGCTCTCGCCTAGGGAGATTAGAGTATCGGTCGA” stands 6.62 log2 normalized intensity. The value for “GTACCTTGACCTTCTCTGTTAACCCTTTGCGCCTAGGGAGATTAGAGTATCGGTCGA” was 4.52 log2 normalized intensity; that for “CACCACTAGGAAACTGACCTTTGCTCATGAGCCTAGGGAGATTAGAGTATCGGTCGA” was 7.58 log2 normalized intensity. Under “GCTTTTGGAAGGACTTCGAATGGTATGCTAGCCTAGGGAGATTAGAGTATCGGTCGA” stands -0.468 log2 normalized intensity. For the sequence “ACCTTTGACCCTTCTCTGGGAGAAAGGGAGGCCTAGGGAGATTAGAGTATCGGTCGA”, the binding signal came out at 3.86 log2 normalized intensity. The value for “CTTGGGGTCAAAGTACATCCCCTAAAACATGCCTAGGGAGATTAGAGTATCGGTCGA” was 6.61 log2 normalized intensity. Under “AACTCTCAGTTTGGCTCTTATGTCCCTCCTGCCTAGGGAGATTAGAGTATCGGTCGA” stands 0.947 log2 normalized intensity; under “AGCCCCAACCCACTGTTGCCCCTTCCAAAGGCCTAGGGAGATTAGAGTATCGGTCGA”, 4.73 log2 normalized intensity. For “TGCCCTTGACTTTTTGTGGGGGCAGATGTTGCCTAGGGAGATTAGAGTATCGGTCGA”, the binding signal turned out to be 2.31 log2 normalized intensity. Consider “GGGATGGACTTTGGCCCTCAGCCCAATGTGGCCTAGGGAGATTAGAGTATCGGTCGA”, for which the binding signal turned out to be 7.1 log2 normalized intensity. Under “CCTTTCTACTGCCAGCCAGGGCCACCCATCGCCTAGGGAGATTAGAGTATCGGTCGA” stands 0.592 log2 normalized intensity.

Turning to “ATACCCATTCACATGACCTTTGTCCGTTCCGCCTAGGGAGATTAGAGTATCGGTCGA”, the binding signal worked out at 7.49 log2 normalized intensity. Under “CTATCTGCCTGCAGGAGAGAGCAAAGTCCAGCCTAGGGAGATTAGAGTATCGGTCGA” stands 8.21 log2 normalized intensity. Under “GTGTTGACCTCTGGACCTCATCTTCCTCCCGCCTAGGGAGATTAGAGTATCGGTCGA” stands 5.2 log2 normalized intensity; under “TCTGACCAGGCTGATTTAGCTATTTGACCTGCCTAGGGAGATTAGAGTATCGGTCGA”, 4.7 log2 normalized intensity; under “CCCTCGGGCCGGGAAACGCCCTCGGCGCGCGCCTAGGGAGATTAGAGTATCGGTCGA”, 1.34 log2 normalized intensity. On to “TTTGTGATTACATTGAGTCCACTGAGATCAGCCTAGGGAGATTAGAGTATCGGTCGA”, for which the binding signal was found to be 1.91 log2 normalized intensity. Under “GGACTTTGAACCTTGGGTCTGTAATCTCACGCCTAGGGAGATTAGAGTATCGGTCGA” stands 7.84 log2 normalized intensity; under “AAAGGTCACCAGTGAGCCAAGGTACCCTGGGCCTAGGGAGATTAGAGTATCGGTCGA”, 1.29 log2 normalized intensity.
